Compound activity from PubChem BioAssay.
VACV Venus inh: qHTS for Stage-Specific Inhibitors of Vaccinia Orthopoxvirus: Venus Reporter Primary qHTS; Vaccinia virus Venus reporter expression, fluorescence; Potency, µM (titrated, usually from 36.5 µM), usual class: inhibitors; 330,000 compounds, 0.46% hits; calls by dose curve; tested in A549 cells; note: nearly all actives have a fitted effect of over 30% in size
Sm TGR inh: qHTS Assay for the Inhibitors of Schistosoma Mansoni Peroxiredoxins; AID 485364, 2010; purified TGR, DTNB reduction, TNB absorbance 405 nm; Schistosoma mansoni thioredoxin glutathione reductase (TGR), Q962Y6; Potency, µM (highest dose often 114 µM), usual class: inhibitors; 360,000 compounds, 3% hits; note: nearly all actives have a fitted effect of over 60% in size
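TGR 20 nM + NADPH 100 uM (dispensed conc.), cpd preinc 15 min RT; start with NADPH (500 uM addition) then DTNB (15 mM addition). Kinetic TNB absorbance, 405 nm filter. Four-parameter Hill fit across titration.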
FMDV antiviral: High Throughput Screening for Foot and Mouth Disease Virus Antivirals; AID 1159524, 2015; Potency, µM (doses to about 57.9 µM), hits mostly inhibitors; FMDV antiviral cell-based qHTS; 410,000 compounds, 1.2% hits; calls by dose curve; tested in HEK293T cells; note: read-out not given here; nearly all actives have a fitted effect of over 45% in size
HCMV inh: qHTS Assay for inhibitors of the human cytomegalovirus (HCMV); HFF cells, HCMV-luciferase reporter, 72 h; stronger effect = lower value; activity change, negative = inhibition, % at 57.5 µM; 410,000 compounds, 4.5% hits; AID 1259415, 2018; in the data active = activity change below about -60%; inconclusive = no clear call, values can overlap the other calls; inactive = above about -39%
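HFF cells seeded 16 h at 37C, treated with compounds, infected with luciferase-reporter HCMV at MOI 1 PFU/cell; luciferase read at 72 h post infection, normalized to buffer-only and Salinomycin controls.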
HCV inh: qHTS Assay for Inhibitors of Hepatitis C Virus (HCV) | 340,000 compounds, 3.4% hits | AID 651820, 2012 | Huh7.5.1 HCVcc-Cre infection, luciferase reporter, 44 h | Potency, µM (highest dose often 41.8 µM), hits mostly inhibitors
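Whole-lifecycle infectious HCVcc-Cre system; cells 1,000/well, compound then virus (~0.5 moi) added 4 h after plating, 44 h culture. Luciferase read 15 sec following 15 min substrate incubation, room temp.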
VACV mCherry inh: qHTS for Stage-Specific Inhibitors of Vaccinia Orthopoxvirus: mCherry Reporter Primary qHTS; Vaccinia virus mCherry reporter infection, fluorescence; Potency, µM (doses to about 36.5 µM), actives largely listed as inhibitors; 310,000 compounds, 0.63% hits; AID 720579, 2013; calls by dose curve; tested in A549 cells; note: nearly all actives have a fitted effect of over 35% in size
Numbers stand for hits; n = inactive; u = inconclusive; x = no result shown; [ ] = remark or other dose. The list is not random: actives were taken first. Their share in the collection is about 9.3%. Unless noted, calls come from the whole dose curve; as a rule, active = well fitted curve in the direction sought with a large enough effect; inconclusive = small, poorly fitted or top-dose-only effect, or another doubt; inactive = no such curve, though single readings can be large; an effect the other way counts as inactive or inconclusive.

SMILES	VACV Venus inh	Sm TGR inh	FMDV antiviral	HCMV inh	HCV inh	VACV mCherry inh
O=C(CSc1nc2scc(-c3ccco3)c2c(=O)n1-c1ccccc1)N1CCOCC1	x	45µM	n	n	n	x
C/C=C/COC(=O)c1[nH]c2c(c1C)C(=O)CC(c1ccc(N(C)C)cc1)C2 (stereo unspecified)	n	n	n	n	5.62µM	n
CC(C)[C@]12O[C@H]1[C@@H]1O[C@]13[C@]1(O[C@H]1C[C@H]1C4=C(CC[C@@]13C)C(=O)OC4)[C@@H]2O	n	n	n	x	x	n
Cc1onc(-c2ccccc2Cl)c1C(=O)Nc1ccc(CN2CCCC2)cc1	n	79µM	n	n	u	x
Cc1ccc(C)c(S(=O)(=O)NCC(c2ccco2)S(=O)(=O)c2ccc(F)cc2)c1 (stereo unspecified)	n[7.34 µM]	0.355µM	n	n	x	n[7.34 µM]
CON(C)C(=O)CCC1CCCN1C(=O)OC(C)(C)C (stereo unspecified)	n	x	n	x	n	n
C=CCc1cccc(/C=N/NC(=O)CCCNc2ccc(C)cc2)c1O	u	n	n	n	n	13µM
COc1ccc(-c2nnc(SCC(=O)N(C)C3CCS(=O)(=O)C3)n2N)cc1OC (stereo unspecified)	n	n	n	n	n	n
Cc1ccc(OCCCCCCN2CCNCC2)c(Br)c1	n	x	n	-63	u	n
COc1cc2c(cc1OC)CN(C(=O)c1ccc(Br)o1)CC2	n	40µM	n	n	n	u
CCOC(=O)N1CCN(C(=O)c2ccc(Oc3ccc([N+](=O)[O-])cc3)cc2)CC1	n	n	u	-83.1	u	n
CO/N=C(/CS(=O)(=O)c1ccc(C)cc1)c1ccc(OC)cc1	n	40µM	n	n	n	n
Cc1ccc(S(=O)(=O)/C=C/C#N)cc1	n	x	n	x	x	n
COc1ccc(CNC(=O)C[C@H]2C[C@H](C(=O)N(C(C)C)C(C)C)[C@@]3(C)c4[nH]c5cc(CCC(=O)N(C)C)ccc5c4CCN3C2=O)cc1OC	n	x	n	n	n	n
Fc1cccc2sc(Nc3nc4ccccc4s3)nc12	n	n	n	n	n	n
COc1cc(=O)n2c(c1C(=O)NCc1cccc(F)c1)CCN(Cc1cccnc1)CC2	n	x	n	x	x	n
Cc1cc(Cl)ccc1NC(=S)N(CCCN1CCOCC1)Cc1cccs1	n	n	n	n	n	n
CC(C)/C(=N/Nc1ccccc1[N+](=O)[O-])c1ccccc1	n	n	n	n	u	n
CC1CCc2c(C(=O)OCC(=O)Nc3cccc(S(=O)(=O)N4CCCCCC4)c3)csc2C1 (stereo unspecified)	n	n	n	u	7.08µM	n
CCOC(=O)[C@]12CCC=C1N(Cc1ccccc1)C(=O)[C@H](CC(=O)NCc1cccc(C(F)(F)F)c1)C2	n	x	n	-97	x	n
Cc1ccc(C2=NOC(=O)/C2=C\c2ccccc2)cc1	x	x	u	n	n	x
O=C(C1CCCN(S(=O)(=O)c2ccc(Br)s2)C1)N1CCCCCC1 (stereo unspecified)	n	n	u	n	u	x
Cc1ccc(-c2csc(=S)n2CC(=O)OCC(=O)NC(C)C(C)C)cc1 (stereo unspecified)	n	n	u	n	x	n
CCOC(=O)C1=C(c2ccc(OC)cc2)OC(N)=C(C#N)C1c1cccnc1 (stereo unspecified)	n	11µM	n	n	n	n
O=C(O)/C(=C1\OC(=O)c2ccccc21)c1ccccc1	n	n	n	n	n	x
SMILES	VACV Venus inh	Sm TGR inh	FMDV antiviral	HCMV inh	HCV inh	VACV mCherry inh
O=C(NCc1ccc2c(c1)OCO2)c1cc(-c2ccccc2)c(N2CCOCC2)s1	x	n	n	x	14.1µM	x
Cc1ccc2[nH]c(=O)c(CN(Cc3ccc4c(c3)OCO4)Cc3nnnn3C3CCCC3)cc2c1	n	n	n	n	u	n
COc1ccc(CNc2ncnc3sccc23)cc1OC	n	n	n	n	6.3µM	n
O=S(=O)(c1ccc(Br)s1)N1CCN(c2ccccc2)CC1	x	n	n	n	n	x
CC(C)NCCCCOc1ccc(Br)cc1Cl	n	n	n	u	10µM	n
Cc1ccc(N2C(N)=C(C#N)C(c3ccsc3)C3=C2CC(C)(C)CC3=O)cc1 (stereo unspecified)	n	n	n	-101	13µM	n[1.46 µM]
CCCCCCC(=O)Nc1ccc(Cl)cn1	x	n	n	n	n	x
CN(C)c1ccc(/C=C/c2cccc[n+]2[O-])cc1	n	n	n	n	n	n
CC(CCc1ccco1)NC(=O)Cn1ncc2c1-c1ccccc1OC2 (stereo unspecified)	n	50µM	n	n	n	n
CCc1ccc(C(O)c2ncc(-c3ccccc3Cl)[nH]2)cc1 (stereo unspecified)	n	x	n	-95.9	x	n
CCOC1=CC(=O)OC(c2ccccc2)C1 (stereo unspecified)	n	x	n	n	n	n
Cc1nc(C(=O)N2CCCC(N3CCN(c4ccc(F)cc4)CC3)C2)cs1 (stereo unspecified)	n	x	n	n	x	u
Nc1nnc(C(F)(F)F)s1	n	n	n	n	n	n
CNC(=S)N/N=C1\C(=O)c2cccc3cccc1c23	n	n	n	-106.4	n	n
COc1cccc(NC(=O)c2cc(Cl)nnc2Cl)c1	u	n	n	n	u	6.3µM
CSC1=NCCN1C(=O)c1cccc(Br)c1	n	n	n	n	n	n
COC(=O)[C@]12CCCCC=C1N(Cc1ccccc1)C(=O)[C@H](CC(=O)NCc1cccc3ccccc13)C2	n	x	n	n	x	n
Oc1c(CN2CCOCC2)cc(CN2CCOCC2)c(O)c1CN1CCOCC1	n	x	n	n	n	n
COC(=O)c1cc2c(-c3ccccc3)cc3ccccn3c-2c1C(=O)OC	n	n	u	n	1.8µM	x
COc1ccc(C(=O)C2CCN(C(=S)NCCc3ccc(OC)c(OC)c3)CC2)cc1	n	n	n	u	u	n
Cc1cccc(C)c1NC(=O)C1(C)CN(S(C)(=O)=O)CC(=O)N1Cc1cccc(F)c1 (stereo unspecified)	n	x	n	n	x	n
Cc1ccccc1/C=c1\s/c(=C\C(=O)C(C)(C)C)[nH]c1=O	u	n	u	n	11.2µM	x
Cc1sc2ncnc(N3CCC(C(=O)NNC(=O)COc4ccccc4F)CC3)c2c1C	n	n	25µM	n	u	n
O=C(CSc1c2c(nc3cc(Cl)ccc13)CCCC2)N1CCN(c2ccccc2)CC1	n	n	u	-78	x	n
Cc1c(C(=O)OCC(C)C)[nH]c2c1C(=O)CC(c1ccco1)C2 (stereo unspecified)	u	u	n	-76.7	u	u
O=C1NC(=O)N(Cc2ccccc2)C(=O)/C1=C/N1CCCc2ccccc21	x	u	u	n	n	x
CCCCN(C)C(=O)c1sc(=O)n(Cc2cc(Cl)ccc2OC)c1C	n	x	n	n	x	n
Cc1ccc2c(c1)c1c3n2CCN=C3CCC1	x	n	n	n	u	x
O=C(/C=C/c1ccccc1)NC(=S)Nc1ccc(N2CCOCC2)c(Cl)c1	n	n	n	n	n	n
